From PubChem BioAssay
An excerpt weighted towards active compounds, which were near 4% of everything screened.
Mtb betalactam – beta-lactam sensitization of Mtb H37Rv | M. tuberculosis H37Rv growth with meropenem, percent inhibition | inhibition, % at 25 µM | hit rate 0.27% among 330,000 | AID 434955;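 further: growth measured after seven days incubation then overnight dye step; 0% = bacteria only wells and 100% = bacteria with antibiotic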
GDH-TPI counter-1 – inhibits GDH-TPI coupling enzymes, artifact for Mtb FBA screen; GDH-TPI coupled enzyme counterscreen, NADH absorbance; inhibition, % at 4.8 µM; hit rate 1.2% among 360,000; in the data active means inhibition above about 30%;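 further: 0% = DMSO wells and 100% = wells lacking the enzyme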
FBA Mtb inh – Mtb fructose-bisphosphate aldolase inhibition; AID 588726; hit rate 2.3% among 360,000; purified M. tuberculosis FBA, fluorescence read-out; P9WQA3; inhibition, % at 1 µM; in the data active means inhibition above about 27%;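 further: 0% = vehicle and 100% = reference inhibitor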
Target sequence (P9WQA3 whole entry, looked up): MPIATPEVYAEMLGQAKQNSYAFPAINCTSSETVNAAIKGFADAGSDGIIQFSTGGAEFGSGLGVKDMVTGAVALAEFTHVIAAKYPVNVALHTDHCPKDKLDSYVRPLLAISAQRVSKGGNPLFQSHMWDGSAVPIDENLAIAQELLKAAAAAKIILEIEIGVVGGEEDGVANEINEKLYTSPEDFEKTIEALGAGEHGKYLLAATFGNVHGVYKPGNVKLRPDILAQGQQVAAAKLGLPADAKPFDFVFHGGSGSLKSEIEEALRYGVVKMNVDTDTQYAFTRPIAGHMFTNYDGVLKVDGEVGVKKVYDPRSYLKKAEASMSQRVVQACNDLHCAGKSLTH
MazF activator – activators of E. coli MazEF toxin-antitoxin RNase; FAM/BHQ RNA-DNA oligo cleavage fluorescence, 5 h; activation, % at 20 µM; hit rate 0.32% among 350,000; in the data active means activation above about 50%
Target sequence (P0AE70 whole entry, looked up): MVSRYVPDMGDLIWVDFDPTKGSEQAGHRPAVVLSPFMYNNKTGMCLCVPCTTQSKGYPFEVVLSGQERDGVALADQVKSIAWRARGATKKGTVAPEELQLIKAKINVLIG
CCHFV vOTU inh – blocks the CCHF virus ovarian tumor domain protease | CCHFV vOTU protease, Pep-AMC fluorescence | inhibition, % at 11.5 µM | hit rate 0.55% among 370,000 | AID 651958; in the data active means inhibition above about 30%; further: 0% = vehicle wells with enzyme and 100% = no enzyme wells
Mtb FBA inh conf – confirmation of M. tuberculosis fructose-bisphosphate aldolase inhibitors; shares compounds with FBA Mtb inh; purified M. tuberculosis FBA, fluorescence read-out; inhibition, % at 1 µM; hit rate 78% among 5,600; AID 651616; in the data active means inhibition above about 27%;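 further: 0% = vehicle wells and 100% = reference inhibitor wells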
GDH-TPI counter-2 – counter-screen for M. tuberculosis FBA inhibitors: GDH-TPI coupled enzyme inhibition; shares compounds with FBA Mtb inh; GDH-TPI coupled enzyme counterscreen, fluorescence; inhibition, % at 1 µM; hit rate 81% among 5,600; in the data active means inhibition above about 10%
GDH-TPI dose – GDH-TPI dose response counter-screen for Mtb FBA. shares compounds with FBA Mtb inh. GDH-TPI coupled enzyme assay, fluorescence, artifact counterscreen. IC50, µM. hit rate 79% among 170. AID 652145
* hit, by the source's call; ? = inconclusive; nt = not tested or not shown; + = active, no number. Unless noted, how the calls were made is not given here.

SMILES	Mtb betalactam	GDH-TPI counter-1	FBA Mtb inh	MazF activator	CCHFV vOTU inh	Mtb FBA inh conf	GDH-TPI counter-2	others
CCC(C)(C)n1nnnc1C(c1cc2cc3c(cc2[nH]c1=O)OCO3)N1CCN(C)CC1 (stereo not given)	-2.2	25.0	59.3*	5.8	-62.4	32.4*	28.3*
C=CCN1[C@@H](CC(C)C)COc2cc(N3CCSCC3)ccc2S1(=O)=O	nt	nt	nt	nt	11.1	nt	nt
Clc1ccccc1-c1cccc2nccn12	nt	-4.9	34.9*	nt	-14.1	0.1	-4.6
COC(=O)[C@]12C[C@H](CC(=O)NCc3cccs3)C(=O)N(Cc3cccc4ccccc34)C1=C[C@H](C1CCCC1)O[C@@H]2C	nt	nt	nt	nt	9.2	nt	nt
O=C(Nc1nnc(-c2ccncc2)s1)C1CCCO1 (stereo not given)	-4.5	25.9	81.7*	-2.2	-32.2	15.1	-5.8	GDH-TPI dose=2.03*
CCCCN(C(=O)NC(=O)C1=C(N2CCOCC2)/C(=C/c2ccccc2)CC1)S(C)(=O)=O	-2.5	20.4	44.0*	-5.5	-32.5	127.8*	82.8*
CC(C)(C)NS(=O)(=O)c1ccc2c(c1)oc(=O)c1cc(S(=O)(=O)NC(C)(C)C)ccc12	-2.7	5.2	-0.7	2.2	-6.0	nt	nt
Cc1csc(NC(=O)CSc2nc3ccccc3s2)n1	58.3	14.4	1.7	6.8	6.7	nt	nt
C=CCNC(=O)Nc1ccc2c(c1)[C@]1(CC(=O)N(CC(C)C)C1c1ccccc1)C(=O)N2C (stereo not given in full)	nt	nt	nt	nt	1.4	nt	nt
COc1ccc(CC(=O)Nc2ccc(N(C)C)c3ccccc23)cc1	4.4	2.6	33.6*	9.0	-10.3	+	128.2*
COCCNC(=O)Cc1c(C)c2c(cc(C)c3c(C(C)(C)C)coc32)oc1=O	38.5	12.1	42.5*	4.8	-22.9	69.9*	65.3*
CCOC(=O)CCc1c(C)n(CC)c2cc(-c3ccccc3OC)nn2c1=O	-9.2	7.6	66.5*	4.1	-2.1	+	+
O=c1c2ccccc2ccc2ccccc12	4.8	14.3	5.6	1.4	22.1	nt	nt
O=c1nc2cccc3c2=c(/c1=C(\O)c1ccccc1)c1ccccc1c3=O	5.5	17.0	29.2*	8.7	-13.0	-3.8	-6.0
O=c1c2ccccc2oc2ccccc12	nt	11.8	1.5	nt	1.9	nt	nt
Cc1nc2oc3c(NCC4CCCO4)ncnc3c2c2c1COC(C)(C)C2 (stereo not given)	-2.2	10.9	102.2*	-0.3	-5.9	+	185.2*
O=C(N[C@H](Cc1ccccc1)C(=O)NCc1cccc2ccccc12)[C@H]1O[C@@H](n2ccc(=O)[nH]c2=O)[C@H](O)[C@@H]1O	nt	nt	nt	nt	-7.7	nt	nt
O=c1oc2c3c4c(cc2c2c1CCC2)OCCN4CCC3	-2.0	12.8	97.3*	-129.2	-267.6	79.5*	58.2*
COC(=O)Cn1c2ccccc2c2nc3ccccc3nc21	5.0	27.3	0.9	-18.2	7.2	nt	nt
COc1ccc2oc(C(=O)OC(C)C(=O)NCc3ccccc3)c(C)c2c1 (stereo not given)	-7.9	5.2	24.7	-3.6	-8.1	nt	nt
N#Cc1cnn2c(-c3ccccc3)ccnc12	-3.7	5.8	66.0*	-1.7	-80.0	+	+
O=c1c(-c2ccc(Br)cc2)coc2c(CN3CCOCC3)c(O)ccc12	-3.4	-0.3	18.6	1.5	-10.9	nt	nt
CCCCc1cc(=O)oc2cc(C)cc(OCC(=O)N3CCC(C(N)=O)CC3)c12	-6.7	10.8	18.4	4.5	-9.2	nt	nt
COc1ccc(/C=N/NC(=O)c2[nH]c3ccc(Br)cc3c2-c2ccccc2)cc1	7.8	21.1	3.6	1.9	-10.5	nt	nt
COc1ccc(-c2ccc3c(=O)cc(-c4ccsc4)oc3c2)cn1	-0.4	15.0	47.9*	69.6*	-16.8	9.7	1.1
SMILES	Mtb betalactam	GDH-TPI counter-1	FBA Mtb inh	MazF activator	CCHFV vOTU inh	Mtb FBA inh conf	GDH-TPI counter-2	others
CCCN(CCC)CCCNC(=O)c1cc2c(=O)n(CC)c3ccccc3c2s1	-0.4	17.0	27.3*	13.8	-51.2	+	+
COc1ccccc1CCn1cnc(-c2ccc(Br)cc2)c1CC(C)C	nt	nt	nt	nt	6.8	nt	nt
CCc1c(-c2ccccc2Br)ncn1CCc1ccccc1OC	nt	nt	nt	nt	8.9	nt	nt
C=CCn1c(=O)n(CCOC)c(=O)c2sc3ccccc3c21	-5.9	10.6	37.5*	15.0	-17.5	154.8*	164.3*
N#C/C(=N\Nc1ccc(F)cc1)C(=N)N1CCCCCC1	3.1	6.6	-3.9	-6.1	16.7	nt	nt
CCCCNC(=O)C1CCCN1C(=O)Nc1ccc(Cl)cc1 (stereo not given)	nt	nt	nt	nt	4.9	nt	nt
CCOC(=O)c1[nH]c2ccc(OC)cc2c1NC(=O)OC	5.2	-1.4	38.1*	4.2	-18.0	+	145.6*
CCOc1cc(/C=N/NC(=O)CCCC(=O)NC2CCCCC2)ccc1O	3.1	12.4	55.7*	-1.4	11.0	23.7	13.9*
O=[N+]([O-])c1ccc(S(=O)(=O)NCC(c2ccco2)N2CCc3ccccc3C2)cc1 (stereo not given)	-0.4	-5.2	-2.7	7.7	5.0	nt	nt
COC(=O)c1ccc(-c2nc(CN3CCC(C(=O)N4CCOCC4)CC3)c(C)o2)cc1	?	-3.1	48.5*	2.5	nt	47.0*	36.7*
COC(=O)Cc1cc(=O)n2c(nc3ccccc32)[nH]1	-4.5	13.7	65.0*	8.8	-28.3	34.7*	17.7*
CC(C)c1ccc(S(=O)(=O)N2CCN(CC(O)CN3CCOCC3)CC2)cc1 (stereo not given)	11.9	-1.3	50.9*	7.2	-1.1	81.8*	69.5*
COc1ccc(/C(N)=N/OC(=O)/C=C/c2ccccc2)cc1	27.0	2.9	0.7	5.9	14.4	nt	nt
COc1cc(-c2nc3cccc(C)n3c2NCC2CCCO2)ccc1O (stereo not given)	2.3	-9.8	29.1*	3.0	-10.9	+	+
COc1ccc(NC(=O)CCNC(=O)Cn2cnc3ccccc3c2=O)cc1OC	-5.0	8.1	2.4	-0.4	-2.5	nt	nt
CCCc1nn(C)c2c(=O)[nH]c(-c3cc(S(=O)(=O)Nc4ccc(NC(C)=O)cc4)ccc3OCC)nc12	5.5	4.6	-0.3	6.3	8.6	nt	nt
C=CCN1C(=O)c2n[nH]c(COC)c2C1c1ccc(F)cc1 (stereo not given)	nt	nt	nt	nt	-4.4	nt	nt
O=C(c1ccco1)N1CCN(C(=O)c2cc3ccccc3oc2=O)CC1	1.6	10.0	2.0	9.4	12.4	nt	nt
Cc1nn(Cc2ccccc2Cl)c2sc(C(=O)Nc3ccccc3N3CCOCC3)cc12	-0.5	14.8	97.4*	-15.7	3.2	71.8*	63.6*
